# Assay results published in PubChem BioAssay AID1159580 (chemical genetic matrix, 2015).
# In all, about 5,500 compounds went through this assay and about 2,000 (36%) were called active. Inconclusive results (about 18%) are left out. The list shows a part of the results. A number with no mark means an inactive call. No stated cut-off is given here; in the data, active means normalized growth mostly below about 0.91 (no sharp cut-off); inconclusive means no clear call, values can overlap the other calls; inactive means mostly above about 0.92.
# Assay: chemical genetic growth profiling, strain panel (AID 1159580);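 further: tested at 20 µM; growth read once vehicle control cultures reached saturation at 30 °C; 1 = growth at the plate median or of vehicle wells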
# Conditions: growth OD
structure (smiles),measurement,setting,value
Cc1cc(O)ccc1Cl,normalized growth,"S. cerevisiae deletion strains, locus YKL009W, strain mrt4, stronger effect = lower value",0.979
same,normalized growth,"S. cerevisiae deletion strains, locus YKL068W, stronger effect = lower value",1
same,normalized growth,"S. cerevisiae deletion strains, locus YKL085W, strain MDH1 (second series), stronger effect = lower value",0.998
same,normalized growth,"S. cerevisiae deletion strains, locus YKL085W, strain MDH1, stronger effect = lower value",0.998
same,normalized growth,"S. cerevisiae deletion strains, locus YKL160W, strain elf1, stronger effect = lower value",1.02
same,normalized growth,"S. cerevisiae deletion strains, locus YKR001C, strain vps1, stronger effect = lower value",0.937
same,normalized growth,"S. cerevisiae deletion strains, locus YKR026C, strain gcn3, stronger effect = lower value",1.01
same,normalized growth,"S. cerevisiae deletion strains, locus YKR091W, strain srl3, stronger effect = lower value",1.03
same,normalized growth,"S. cerevisiae deletion strains, locus YLL001W, strain dnm1, stronger effect = lower value",0.992
same,normalized growth,"S. cerevisiae deletion strains, locus YLL026W, stronger effect = lower value",0.987
same,normalized growth,"S. cerevisiae deletion strains, locus YLL041C, strain sdh2, stronger effect = lower value",1
same,normalized growth,"S. cerevisiae deletion strains, locus YLR027C, strain aat2, stronger effect = lower value",1
same,normalized growth,"S. cerevisiae deletion strains, locus YLR039C, strain RIC1, stronger effect = lower value",0.874
same,normalized growth,"S. cerevisiae deletion strains, locus YLR058C, strain SHM2, stronger effect = lower value",1.02
same,normalized growth,"S. cerevisiae deletion strains, locus YLR102C, strain apc9, stronger effect = lower value",1
same,normalized growth,"S. cerevisiae deletion strains, locus YLR113W, strain HOG1, stronger effect = lower value",0.965
same,normalized growth,"S. cerevisiae deletion strains, locus YLR221C, strain rsa3, stronger effect = lower value",0.994
same,normalized growth,"S. cerevisiae deletion strains, locus YLR258W, strain gsy2, stronger effect = lower value",1.01
same,normalized growth,"S. cerevisiae deletion strains, locus YLR262C, strain YPT6 (second series), stronger effect = lower value",0.814 (active)
same,normalized growth,"S. cerevisiae deletion strains, locus YLR262C, strain YPT6, stronger effect = lower value",0.904
same,normalized growth,"S. cerevisiae deletion strains, locus YLR268W, strain sec22, stronger effect = lower value",0.991
same,normalized growth,"S. cerevisiae deletion strains, locus YLR320W, strain mms22, stronger effect = lower value",0.959
same,normalized growth,"S. cerevisiae deletion strains, locus YLR330W, strain CHS5, stronger effect = lower value",1
same,normalized growth,"S. cerevisiae deletion strains, locus YLR342W, strain FKS1 (second series), stronger effect = lower value",0.986
same,normalized growth,"S. cerevisiae deletion strains, locus YLR342W, strain FKS1, stronger effect = lower value",0.982
same,normalized growth,"S. cerevisiae deletion strains, locus YLR357W, strain rsc2, stronger effect = lower value",1.08
same,normalized growth,"S. cerevisiae deletion strains, locus YLR370C, strain arc18, stronger effect = lower value",1.01
same,normalized growth,"S. cerevisiae deletion strains, locus YLR371W, strain rom2, stronger effect = lower value",1
same,normalized growth,"S. cerevisiae deletion strains, locus YLR384C, strain iki3, stronger effect = lower value",0.993
same,normalized growth,"S. cerevisiae deletion strains, locus YLR418C, strain cdc73, stronger effect = lower value",1.02
same,normalized growth,"S. cerevisiae deletion strains, locus YML016C, strain PPZ1, stronger effect = lower value",1
same,normalized growth,"S. cerevisiae deletion strains, locus YML032C, strain rad52, stronger effect = lower value",0.981
same,normalized growth,"S. cerevisiae deletion strains, locus YML120C, strain ndi1, stronger effect = lower value",1
same,normalized growth,"S. cerevisiae deletion strains, locus YML124C, strain tub3, stronger effect = lower value",0.994
same,normalized growth,"S. cerevisiae deletion strains, locus YMR058W, strain fet3, stronger effect = lower value",0.965
same,normalized growth,"S. cerevisiae deletion strains, locus YMR078C, strain ctf18, stronger effect = lower value",1.01
same,normalized growth,"S. cerevisiae deletion strains, locus YMR125W, strain sto1, stronger effect = lower value",1.13 [resistant] (active)
same,normalized growth,"S. cerevisiae deletion strains, locus YMR129W, stronger effect = lower value",1.02
same,normalized growth,"S. cerevisiae deletion strains, locus YMR205C, strain PFK2, stronger effect = lower value",0.987
same,normalized growth,"S. cerevisiae deletion strains, locus YMR223W, strain ubp8, stronger effect = lower value",1.01
same,normalized growth,"S. cerevisiae deletion strains, locus YMR231W, strain pep5, stronger effect = lower value",1.02
same,normalized growth,"S. cerevisiae deletion strains, locus YMR263W, strain SAP30, stronger effect = lower value",1.02
same,normalized growth,"S. cerevisiae deletion strains, locus YMR307W, strain GAS1, stronger effect = lower value",0.957
same,normalized growth,"S. cerevisiae deletion strains, locus YNL067W, strain RPL9B, stronger effect = lower value",1.02
same,normalized growth,"S. cerevisiae deletion strains, locus YNL071W, strain lat1, stronger effect = lower value",1.01
same,normalized growth,"S. cerevisiae deletion strains, locus YNL153C, strain GIM3, stronger effect = lower value",1.03
same,normalized growth,"S. cerevisiae deletion strains, locus YNL183C, strain NPR1, stronger effect = lower value",0.896
same,normalized growth,"S. cerevisiae deletion strains, locus YNL209W, strain ssb2, stronger effect = lower value",1
same,normalized growth,"S. cerevisiae deletion strains, locus YNL233W, strain BNI4, stronger effect = lower value",1.01
same,normalized growth,"S. cerevisiae deletion strains, locus YNL248C, strain rpa49, stronger effect = lower value",1.02
same,normalized growth,"S. cerevisiae deletion strains, locus YNL250W, strain rad50, stronger effect = lower value",0.996
same,normalized growth,"S. cerevisiae deletion strains, locus YNL271C, strain bni1, stronger effect = lower value",1.01
same,normalized growth,"S. cerevisiae deletion strains, locus YNL298W, strain CLA4, stronger effect = lower value",0.95
same,normalized growth,"S. cerevisiae deletion strains, locus YNL307C, strain MCK1, stronger effect = lower value",1
same,normalized growth,"S. cerevisiae deletion strains, locus YNL322C, strain KRE1 (second series), stronger effect = lower value",1.06
same,normalized growth,"S. cerevisiae deletion strains, locus YNL322C, strain KRE1, stronger effect = lower value",0.999
same,normalized growth,"S. cerevisiae deletion strains, locus YNR049C, strain mso1, stronger effect = lower value",0.999
same,normalized growth,"S. cerevisiae deletion strains, locus YNR052C, strain pop2, stronger effect = lower value",1
same,normalized growth,"S. cerevisiae deletion strains, locus YOL012C, strain htz1",1.23
same,normalized growth,"S. cerevisiae deletion strains, locus YOL147C, strain pex11, stronger effect = lower value",0.997
same,normalized growth,"S. cerevisiae deletion strains, locus YOR001W, strain rrp6, stronger effect = lower value",0.991
same,normalized growth,"S. cerevisiae deletion strains, locus YOR061W, strain CKA2, stronger effect = lower value",0.999
same,normalized growth,"S. cerevisiae deletion strains, locus YOR069W, strain VPS5, stronger effect = lower value",1.01
same,normalized growth,"S. cerevisiae deletion strains, locus YOR070C, strain gyp1, stronger effect = lower value",0.993
same,normalized growth,"S. cerevisiae deletion strains, locus YOR080W, strain dia2, stronger effect = lower value",1.02
same,normalized growth,"S. cerevisiae deletion strains, locus YOR083W, strain WHI5, stronger effect = lower value",0.936
same,normalized growth,"S. cerevisiae deletion strains, locus YOR106W, strain vam3, stronger effect = lower value",0.976
same,normalized growth,"S. cerevisiae deletion strains, locus YOR136W, strain idh2, stronger effect = lower value",0.999
same,normalized growth,"S. cerevisiae deletion strains, locus YOR144C, strain elg1, stronger effect = lower value",1
same,normalized growth,"S. cerevisiae deletion strains, locus YOR184W, strain ser1, stronger effect = lower value",0.982
same,normalized growth,"S. cerevisiae deletion strains, locus YOR231W, strain MKK1, stronger effect = lower value",0.937
same,normalized growth,"S. cerevisiae deletion strains, locus YOR265W, strain rbl2, stronger effect = lower value",1.01
same,normalized growth,"S. cerevisiae deletion strains, locus YOR270C, strain vph1, stronger effect = lower value",1.01
same,normalized growth,"S. cerevisiae deletion strains, locus YOR290C, strain snf2, stronger effect = lower value",1.02
same,normalized growth,"S. cerevisiae deletion strains, locus YOR316C, strain cot1, stronger effect = lower value",1.01
same,normalized growth,"S. cerevisiae deletion strains, locus YPL051W, strain arl3, stronger effect = lower value",0.992
same,normalized growth,"S. cerevisiae deletion strains, locus YPL078C, strain atp4, stronger effect = lower value",0.938
same,normalized growth,"S. cerevisiae deletion strains, locus YPL106C, strain sse1, stronger effect = lower value",1.1
same,normalized growth,"S. cerevisiae deletion strains, locus YPL240C, strain hsp82, stronger effect = lower value",1.02
same,normalized growth,"S. cerevisiae deletion strains, locus YPL256C, strain CLN2, stronger effect = lower value",0.968
same,normalized growth,"S. cerevisiae deletion strains, locus YPR119W, strain clb2, stronger effect = lower value",1
same,normalized growth,"S. cerevisiae deletion strains, locus YPR141C, strain kar3, stronger effect = lower value",1
same,normalized growth,"S. cerevisiae deletion strains, locus YPR163C, strain tif3, stronger effect = lower value",1
same,normalized growth,"S. cerevisiae deletion strains, locus YPR167C, strain met16, stronger effect = lower value",0.994
same,normalized growth,"S. cerevisiae deletion strains, strain wtn01, stronger effect = lower value",0.974
same,normalized growth,"S. cerevisiae strains, strain wild type, stronger effect = lower value",1.01
